Several values for one entry are separate records, joined by “and”; a condition that tells them apart may be missing. Equal entries are not always repeated. About 83,000 compounds went through this panel and 20% of them were active in at least one assay; those are over-represented in the sample as a whole.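 Results are percent growth after 48 hours of single-concentration exposure. 100 means growth as in untreated cells, lower positive values show inhibition; negative values down to -100 show cell death.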 A number with no mark means an inactive call. Activity calls are given as the source filed them. How the source made its calls: active means growth percent below 10; inactive means the rest.
System: MDA-MB-468 breast
Experiment: NCI-60 one-dose screen, 48 h (100 = growth as untreated, 0 = no growth, -100 = all killed)
Details: 10 µM unless noted

Structure (SMILES) | growth
CC1=C2C(=C[C@@](C)(COS(N)(=O)=O)[C@@H]2O)C(=O)[C@](C)(O)C12CC2 | -34% (active)
O=Nc1c(O)c(Cl)cc2ccccc12 | -7.81% (active)
CN1CCN(/C=C2\CC(C(=O)NCc3ccc(Cl)cc3Cl)NC2=O)CC1 (configuration not stated) | 103%
CCN1/C(=C\c2cc[n+](CC)c3ccccc23)C=Cc2ccccc21 | -9.93% (active)
CO[C@@]12C=C[C@@]34CCC(=O)N3c3ccccc3[C@@H](O1)C4C2 | 108%
COc1ccc(/C=C(\C#N)c2cc3ccccc3n2S(C)(=O)=O)cc1 | 69.3%
N=C(N)c1ccc(-c2ccc(-c3ccc4ccccc4c3)s2)s1 | -16.3% (active)
Cc1c(NC(=O)c2sc3nc4c(cc3c2N)CN(Cc2ccccc2)CC4)cccc1C(F)(F)F | -5.77% (active)
COc1ccc(-c2nc(-c3cn(C)c4ncccc34)cs2)cc1 | -6.3% [100 µM] (active)
Cc1ccc(S(=O)(=O)Nc2cccc(Cn3c(=O)[nH]c4ccc(Oc5ncccn5)cc4c3=O)c2)cc1 | 39.6%
N/C(=N\OC(=O)CSc1nc2ccccc2s1)c1ccc2ccccc2c1 | 102%
COc1ccc(-c2nsc3c2NC(=O)CC3c2cccc(Cl)c2)cc1 (configuration not stated) | -6.39% (active)
COc1cc(/C=C/C(=O)/C=C/c2cc3ccc(Cl)cc3n(Cc3ccccc3)c2=O)ccc1O | -42.8% (active)
Cc1ccc(O)c(N)c1 | 98.9%
COc1cc(/C=C2\CCC/C(=C\c3cc(CN4CCCC4)c(O)c(OC)c3)C2=O)cc(CN2CCCC2)c1O | 67.2%
Cc1ccc(C2CC(c3cccc(Nc4ccncc4)c3)=NN2c2ccccc2)cc1 (configuration not stated) | -78.5% (active)
Clc1ccc2c(c1)N(c1ncnc3ccc(-c4cnc5[nH]ccc5c4)cc13)CC2 | -4.95% (active)
COc1cccc(C(=O)OCCn2nc3c4c(cccc42)C(=O)c2ccccc2-3)c1O | 24.9%
C=CCC(CCCC)(C(=O)OCC)C(=O)OCC | 107%

Structure (SMILES) | growth
CCCCCCNC(=O)Oc1ccc(/C(=C(/CC)Cc2ccccc2)c2ccc(OCCCN(C)C)cc2)cc1 | 89.5%
CCc1cc2c(c3ccc(C(=O)CBr)cc13)CCCC2 | 111%
COc1ccc(C(=O)/C=C/c2cn(-c3ccccc3)nc2-c2cccc(Nc3ccnc4cc(Cl)ccc34)c2)cc1 | 75.7%
Oc1ccc(CSc2nnc(-c3ccc(Oc4ccccc4)cc3)n2-c2ccccc2)c2cccnc12 | -2% (active)
COC(=O)C1CCc2sc3ncnc(Nc4cn[nH]c4C(=O)Nc4ccc(CN5CCN(C)CC5)cc4)c3c21 (configuration not stated) | 37.3%
COC(=O)CC[C@@H](C)[C@H]1CC[C@H]2C3CC[C@@H]4C[C@@H]5CC[C@]4(C)[C@@]3(O5)[C@H](Br)[C@@H](Br)[C@]12C (some centres not stated) | 99.5%
CN(C)c1ccc2nc3ccc(=[N+](C)C)cc-3oc2c1 | -15.4% (active)
CC/C=C\C/C=C\C[C@H](O)C/C=C1/C(=O)C=C[C@@H]1C/C=C\CCCC(=O)O | 23.5%
COc1ccc(OC)c(C(=O)/C=C/c2cc3c(c(OC)c2OC)OCO3)c1 | 33.5%
COc1ccc(/C=C(/C(=O)N2CCCCC2)c2cc(OC)c(OC)c(OC)c2)cc1 | 13.3%
COc1cc(-c2nn(-c3cccc(NC(=O)NCCNS(=O)(=O)c4ccc(Cl)cc4)c3)cc2-c2ccncc2)ccc1Cl | -35.8% (active)
COc1ccccc1-c1c(-c2ccc(Cl)cc2)c2cc3c(cc2[nH]c1=O)OCCO3 | 62.7%
COc1cc(/C=C2\SC(=O)NC2=O)ccc1OCC(=O)Nc1ccc(C(=O)/C=C/c2cc3ccccc3nc2Cl)cc1 | 61.4%
COc1cc(C(=O)/C=C/c2ccc3nc(-c4cc(F)cc(F)c4)sc3c2)cc(OC)c1OC | 120%
CS(=O)(=O)c1ccc(-c2nn(-c3ccccc3)cc2/C=N/NC(=O)c2ccncc2)cc1 | 99%
COc1cc(-c2nc(-c3ccccc3)[nH]c2-c2ccnc(NCCCNS(=O)(=O)c3cccc(F)c3)n2)ccc1Cl | 43.2%
COc1ccc(CNc2c3ccccc3nc3ccc(OC)cc23)cc1 | -14.7% (active)
COc1cc(/C=C/C(C)=O)ccc1O | 100% and 111%

From PubChem BioAssay (NCI)
